Reference: paper PMC4336329 (PLoS ONE, 2015)
The whole screen tested about 310,000 compounds, of which about 14,000 (4.5%) showed an effect of 50% or more. Effects have a minus sign here. Shown is part of a subset that was picked to be rich in strong results.

Molecular target: human ether-à-go-go-related gene (hERG) potassium channel (human, UniProt Q12809)
Assay: primary screen, population patch clamp on CHO cells stably expressing hERG; higher = less effect of the substance
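Further: peak tail current of the secondary pulse compared with the same well before compound.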

human ether-à-go-go-related gene (hERG) potassium channel, sequence (Q12809 whole entry, looked up): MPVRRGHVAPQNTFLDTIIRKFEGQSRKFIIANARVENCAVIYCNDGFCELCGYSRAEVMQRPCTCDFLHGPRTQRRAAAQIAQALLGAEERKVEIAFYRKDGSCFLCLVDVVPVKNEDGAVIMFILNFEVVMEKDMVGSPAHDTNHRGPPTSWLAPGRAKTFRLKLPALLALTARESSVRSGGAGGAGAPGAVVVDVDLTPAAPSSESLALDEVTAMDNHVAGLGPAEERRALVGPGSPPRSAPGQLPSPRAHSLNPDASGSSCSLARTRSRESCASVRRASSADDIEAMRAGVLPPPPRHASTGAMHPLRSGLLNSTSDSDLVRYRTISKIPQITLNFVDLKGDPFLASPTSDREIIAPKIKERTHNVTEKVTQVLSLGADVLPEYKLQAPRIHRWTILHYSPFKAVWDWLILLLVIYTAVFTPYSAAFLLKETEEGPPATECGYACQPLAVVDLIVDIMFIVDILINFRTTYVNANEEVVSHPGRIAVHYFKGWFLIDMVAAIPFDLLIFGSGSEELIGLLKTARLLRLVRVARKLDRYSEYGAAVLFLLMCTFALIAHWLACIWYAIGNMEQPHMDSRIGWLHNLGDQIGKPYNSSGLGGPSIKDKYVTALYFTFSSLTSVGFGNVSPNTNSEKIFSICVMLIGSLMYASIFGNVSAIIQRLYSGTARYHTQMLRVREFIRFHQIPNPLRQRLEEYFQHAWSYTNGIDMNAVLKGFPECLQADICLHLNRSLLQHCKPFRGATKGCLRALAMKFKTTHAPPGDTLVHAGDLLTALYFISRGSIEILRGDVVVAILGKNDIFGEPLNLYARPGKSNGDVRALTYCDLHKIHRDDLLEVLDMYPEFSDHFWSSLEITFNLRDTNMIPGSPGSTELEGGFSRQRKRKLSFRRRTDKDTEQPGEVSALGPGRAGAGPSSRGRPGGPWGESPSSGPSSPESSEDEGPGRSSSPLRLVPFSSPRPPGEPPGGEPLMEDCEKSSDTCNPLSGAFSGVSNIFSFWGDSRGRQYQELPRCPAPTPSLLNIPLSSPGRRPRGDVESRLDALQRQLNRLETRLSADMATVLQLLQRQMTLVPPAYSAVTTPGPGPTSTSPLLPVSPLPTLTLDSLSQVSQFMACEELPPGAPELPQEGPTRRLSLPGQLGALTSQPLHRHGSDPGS

Point of comparison: `COC(=O)CCC(=O)NNC(=O)CCC(=O)Nc1cccc(Cl)c1C`, “hERG current change (%, negative = inhibition) at 10uM” value 6.61%. Against it:
- CC(Sc1ncn[nH]1)C(=O)Nc1ccc(Cl)cn1 (centres unmarked) — lower, 2.06%
- O=C(O)c1ccc(/C=C/c2nc3ccccc3c(=O)[nH]2)cc1 — higher, 17.5%
- CCSc1nnc(NC(=O)c2cccs2)s1 — lower, -8.23%
- COc1cc(OC)cc(-c2nnc(SCC(=O)N3c4ccccc4Sc4ccccc43)o2)c1 — higher, 15.3%
- CC1C=CCC2C(=O)N(c3ccc(Cl)cc3O)C(=O)C12 (centres unmarked) — lower, -2.47%
- COC(=O)c1sc(N2C(=O)C(O)=C(C(=O)c3ccc(C)o3)C2c2ccco2)nc1C (centres unmarked) — lower, -4.73%
- O=C(O)C1=C[C@H](c2ccc(C(F)(F)F)cc2)C[C@H](OCc2ccc(CO)cc2)O1 — higher, 21.5%
- O=C(CSc1ccsc1[N+](=O)[O-])N1CCN(c2ccc(Cl)cc2)CC1 — higher, 10%
- O=C(COc1ccc(Cl)cc1)Nc1ccc(NC(=O)c2ccco2)cc1 — higher, 13.4%
- COc1cccc(CN(C)C(=O)Nc2cccc(C(F)(F)F)c2)c1OC — lower, -4.73%
- O=C(NCc1ccc(Cl)cc1)c1cc2c(s1)CS(=O)(=O)C2 — lower, -15.1%
- O=C(CCCn1c(=O)c2sccc2n(Cc2ccc(F)cc2)c1=O)NCc1ccco1 — lower, -30.2%
- O=C(NCc1cccs1)Nc1ccc(Cl)cc1 — lower, -21.2%
- O=C(O)c1ccc2c(c1)S(=O)(=O)c1cc(Cl)ccc1C2=O — higher, 19.5%
- Cc1cccc(N2CCN(C(=O)COc3ccc4ccc(=O)oc4c3)CC2)c1C — lower, 5.66%
- CCC(CO)[n+]1c(C)cc(/C=C2\Sc3ccccc3N2Cc2ccccc2)cc1C.[Br-] (centres unmarked) — lower, -75.6%
- C[n+]1ccccc1/C=C1\Sc2ccccc2N1CCO.[I-] — lower, -2.79%
- CCN1/C(=C2\SC(=S)N(Cc3ccccc3)C2=O)Sc2ccccc21 — higher, 13.6%
- Nc1cc([N+](=O)[O-])ccc1O — higher, 6.95%
- Clc1cncc(Cl)c1N/N=C/c1ccccc1 — lower, -1.37%
- CNC(=O)c1cc2cc(Cc3ccccc3Cl)ccc2oc1=O — lower, 1.75%
- CCN1C(=O)C(CC(=O)Nc2ccc(F)cc2)N(Cc2cccs2)C1=S (centres unmarked) — lower, -48.9%
- CCOc1ccc2c(c1)C(N(CCN1CCOCC1)C(=S)Nc1ccccc1OC)CC(C)(C)O2 (centres unmarked) — lower, -24.9%
- CCOc1ccc2c(c1)C(N(CCN1CCOCC1)C(=O)Nc1ccccc1)CC(C)(C)O2 (centres unmarked) — lower, -19.1%
- CCOc1ccc2c(c1)C(N(CCN1CCOCC1)C(=O)Nc1ccc(OC)cc1OC)CC(C)(C)O2 (centres unmarked) — lower, -51.9%
- CN(C(=O)/C=C/c1ccc2c(c1)OCO2)c1ccccc1 — lower, -4.59%
- CC(C)CNC(=O)C(=O)NCC(c1ccc2c(c1)OCO2)N1CCOCC1 (centres unmarked) — higher, 6.81%
- COc1ccc(C(CNC(=O)C(=O)Nc2ccc3c(c2)OCCO3)N2CCN(C)CC2)cc1 (centres unmarked) — lower, -45.1%
- COc1ccc(C(CNC(=O)C(=O)Nc2ccc3c(c2)OCO3)N2CCN(C)CC2)cc1 (centres unmarked) — lower, -50.9%
- CN1CCN(C(CNC(=O)C(=O)Nc2ccc3c(c2)OCCO3)c2ccc(F)cc2)CC1 (centres unmarked) — lower, -46.2%
- CN1CCN(C(CNC(=O)C(=O)Nc2ccc3c(c2)OCO3)c2ccc(F)cc2)CC1 (centres unmarked) — lower, -44.3%
- Cc1ccc(C(CNC(=O)C(=O)Nc2ccc3c(c2)OCCO3)N2CCN(C)CC2)cc1 (centres unmarked) — lower, -55.5%
- CCOc1cc2c(cc1OC)C(NC(=O)C(F)(F)F)CC2=O (centres unmarked) — lower, -0.243%
- CC1CCc2nc3ccc(S(=O)(=O)N4CCC(C(=O)NCc5ccccc5Cl)CC4)cc3c(C(=O)O)c2C1 (centres unmarked) — higher, 7.04%
- O=C(O)c1ccc(N2C(=O)CC(N3CCC(c4nc5ccccc5[nH]4)CC3)C2=O)cc1 (centres unmarked) — lower, 4.95%
- COc1ccc(-c2ccc(Nc3ccc(C(=O)N4CCOCC4)cc3)nn2)cc1OC — lower, -5.3%
- CCC(=O)c1ccc2c(c1)OCCO2 — lower, 3.36%
- CC(=O)Nc1ccc2c(c1)OCCOCCOc1cc(NC(C)=O)ccc1OCCO2 — lower, -4.52%
- Nc1cc[n+](CC(=O)c2ccc3c(c2)OCCO3)cc1.[Br-] — lower, -0.154%
- CC(=O)N/N=C(\C)c1ccc2c(c1)OCCO2 — higher, 11%
- O=C(C[n+]1ccc(/C=C/c2ccccc2)cc1)c1ccc2c(c1)OCCO2.[Br-] — lower, -50.2%
- CC(=O)N1CCN(C(=O)c2ccc3c(c2)OCCO3)CC1 — higher, 10.9%
- Cc1cc[n+](CC(=O)c2ccc3c(c2)OCCO3)cc1.[Br-] — lower, -22.2%
- CC(=O)c1ccc2c(c1)OCCOCCOc1ccccc1OCCOCCO2 — lower, -74.4%
- CC(=O)Nc1ccc2c(c1)OCCOCCOc1cc(NC(C)=O)ccc1OCCOCCOCCO2 — lower, -2.81%
- C/C(=N/O)c1ccc2c(c1)OCCOCCOc1cc(/C(C)=N/O)ccc1OCCOCCO2 — lower, -77.3%
- C/C(=N\O)c1ccc2c(c1)OCCO2 — higher, 14.3%
- CC(C)(C)C(=O)Nc1ccc2c(c1)OCCOCCOc1cc(NC(=O)C(C)(C)C)ccc1OCCOCCO2 — lower, -65.5%
- CNC(=O)c1cc(-c2ccc(Cl)cc2)n(-c2ccccc2)n1 — lower, 4.41%
- Cc1ccc(C)c(NS(=O)(=O)c2cc(C(=O)NCC3CCCO3)ccc2C)c1 (centres unmarked) — lower, -47.7%
- Cc1nc(S(=O)(=O)Cc2ccccc2Cl)nc2c1CCC2 — higher, 24.1%
- O=C(CSc1nc2c(cnn2-c2cccc(Cl)c2)c(=O)[nH]1)NCCC1=CCCCC1 — lower, -16.7%
- CC(C)NC(=O)COC(=O)CNC(=O)c1cc(Cl)cc([N+](=O)[O-])c1 — lower, -0.0659%
- COC(=O)/C(=N\OCc1ccc(C#N)cc1)c1c(C)nn(C)c1C — lower, -29.3%
- CC1(C2CC2)NC(=O)N(CC(=O)Nc2ccc(Cl)c([N+](=O)[O-])c2)C1=O (centres unmarked) — lower, -1.15%
- CCCc1n[nH]c(=O)c2c1nnn2Cc1ccccc1 — lower, 4.86%
- O=C(O)c1ccc2c(c1)OCCCO2 — lower, 4.27%
- CC(=O)c1ccc2c(c1)OCCOCCOCCOCCO2 — lower, -49.3%
- O=C(O)c1ccc2c(c1)OCCO2 — lower, 3.19%
- CC(=O)c1ccc2c(c1)OCCOCCOCCO2 — higher, 8.76%
- O=C(c1ccccc1)c1ccc2c(c1)OCCOCCOCCOCCO2 — lower, -65%
- O=C(c1ccccc1)c1ccc2c(c1)OCCCO2 — lower, -5.56%
- O=C(c1ccccc1)c1ccc2c(c1)OCCOCCOCCO2 — lower, -3.96%
- O=C(O)c1ccc2c(c1)OCCOCCOCCOCCOCCO2 — lower, -64%
- CC(=O)c1ccc2c(c1)OCO2 — higher, 16.1%
- NC(=O)c1ccc2c(c1)OCCO2 — lower, 6.04%
- CC(=O)c1ccc2c(c1)OCCOCCOCCOCCOCCO2 — lower, -62.4%
- CC(=O)c1ccc2c(c1)OCCOCCOc1ccc(C(C)=O)cc1OCCOCCO2 — lower, -76.6%
- CC(=O)Nc1ccc(C(=O)NNC(=O)c2cccc(C)c2)cc1 — lower, -1.91%
- CCCC(=O)Nc1nnc(-c2ccco2)s1 — lower, 2.55%
- O=C(COC(=O)CSc1ccc(F)cc1)NNC(=O)c1ccc([N+](=O)[O-])cc1 — lower, -30.2%
- O=C(CCCN1C(=O)/C(=C/c2cccs2)SC1=S)NNC(=O)c1ccccc1O — lower, 4.76%
- COc1ccccc1Nc1nn2c(=O)c3ccc(C(=O)N4CCCCC4)cc3nc2s1 — lower, 3.25%
- Cc1cccc(OCC(=O)N=Nc2c(O)[nH]c3ccc([N+](=O)[O-])cc23)c1 — lower, -2.59%
- CCOC(=O)CN1C(=O)C(Sc2n[nH]c(-c3cccc(C)c3)n2)CCc2ccccc21 (centres unmarked) — lower, 6.35%
- COc1ccc(CCC(=O)N2CCCc3ccccc32)cc1 — lower, 6.02%
- Nc1c(S(=O)(=O)c2cc(Cl)ccc2Cl)c2nc3ccccc3nc2n1CCN1CCOCC1 — lower, -15.3%
- CC(NCC(O)COc1ccccc1)C1COc2ccccc2O1 (centres unmarked) — lower, -46.7%
- CC(C)N1CCN(Cc2ccncc2)CC1CCO (centres unmarked) — lower, 4.5%
- CC(C)N1CCN(Cc2ccc(OC3CCCC3)cc2)CC1CCO (centres unmarked) — lower, -10.7%
- COc1ccc(CN2CCN(C(C)C)C(CCO)C2)cc1Cn1cncn1 (centres unmarked) — higher, 34.1%
- COc1cc(CN2CCN(C(C)C)C(CCO)C2)ccc1OCc1ccccc1 (centres unmarked) — lower, -55.2%
- CCN1CCN(Cc2ccc(OCc3ccccc3)c(OC)c2)CC1 — lower, -17.7%
- CC(C)N1CCN(Cc2ccc3c(c2)Cc2ccccc2-3)CC1CCO (centres unmarked) — lower, -52.4%
- CC(C)N1CCN(Cc2ccc(Oc3ncccn3)cc2)CC1CCO (centres unmarked) — higher, 10.9%
- CC(C)N1CCN(Cc2ccc3nsnc3c2)CC1CCO (centres unmarked) — higher, 8.66%
- CC(C)N1CCN(Cc2ccc(OCc3ccccc3)cc2)CC1CCO (centres unmarked) — lower, -51.6%
- CCCSc1nsc(NC(=O)C(c2ccccc2)c2ccccc2)n1 — higher, 19.3%
